PI5P4Ka inh: qHTS for Inhibitors of phosphatidylinositol 5-phosphate 4-kinase (PI5P4K); Phosphatidylinositol 5-phosphate 4-kinase type-2 alpha (Homo sapiens), P48426; PI5P4Kalpha enzyme, ADP-Glo luminescence, 60 min; active compounds read low; max response, %; hit rate 1.2% among 330,000; AID 652105, 2013; active means max response of -50% or lower; inconclusive means between -30% and -50%; inactive means -30% or higher; further: value at the top dose of about 77 µM; on the % scale 0 is the no-effect control and ±100 the full control effect
Target sequence (P48426 whole entry, looked up): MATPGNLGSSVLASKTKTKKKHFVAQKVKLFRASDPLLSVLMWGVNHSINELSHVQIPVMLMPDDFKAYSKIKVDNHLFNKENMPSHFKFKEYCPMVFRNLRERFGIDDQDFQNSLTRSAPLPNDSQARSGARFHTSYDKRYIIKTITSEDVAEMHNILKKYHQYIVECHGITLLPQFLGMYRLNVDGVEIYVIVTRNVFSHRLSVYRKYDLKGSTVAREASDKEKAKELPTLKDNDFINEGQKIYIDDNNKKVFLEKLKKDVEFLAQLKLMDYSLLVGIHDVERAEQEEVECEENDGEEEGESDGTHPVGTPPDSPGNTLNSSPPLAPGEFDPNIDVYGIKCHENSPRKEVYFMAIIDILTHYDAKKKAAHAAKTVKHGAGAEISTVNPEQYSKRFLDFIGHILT
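Human PI5P4Kalpha with substrate in 0.038 M HEPES pH 7.4, 0.28 mM EGTA, 0.1% CHAPS, 5% DMSO; reaction started with 5 microM ATP (final), 60 min at room temperature. ADP formed read by ADP-Glo luminescence.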
BAZ2B inh: qHTS Assay for Inhibitors of BAZ2B; Bromodomain adjacent to zinc finger domain protein 2B (Homo sapiens), Q9UIF8; AlphaScreen BAZ2B-H3K14Ac peptide displacement; Potency, µM (highest dose often 114 µM), for inactives: top-dose activity change, negative = inhibition, most hits filed as inhibitors; hit rate 4.4% among 360,000; further: potency means the concentration at half of the fitted maximal effect; on the % scale 0 is the no-effect control and ±100 the full control effect; nearly all actives have a fitted effect of over 60% in size
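AlphaScreen displacement: compounds (up to 110uM) incubated 30 min at room temperature with a preformed 50 nM BAZ2B/50 nM biotinylated H3K14Ac peptide complex in PBS pH 7.4 with Tween-20. Donor and acceptor beads at 10 ug/mL final added, 20 min light-protected before reading.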
JMJD2A Tudor inh: qHTS Assay for Inhibitors of JMJD2A-Tudor Domain; Lysine-specific demethylase 4A (Homo sapiens), O75164; AlphaScreen JMJD2A-Tudor / H3K4me3 peptide binding; Potency, µM (titrated, usually from 114 µM), inactives show top-dose activity change, negative = inhibition, most hits filed as inhibitors; hit rate 4.4% among 390,000; AID 504339, 2011; further: potency means the concentration at half of the fitted maximal effect; on the % scale 0 is the no-effect control and ±100 the full control effect; nearly all actives have a fitted effect of over 50% in size
G9a inh: qHTS Assay for Inhibitors of Histone Lysine Methyltransferase G9a. G9a H3K9 monomethylation, AlphaScreen, 2 h. AID 504332, 2011. Histone-lysine N-methyltransferase EHMT2 (Homo sapiens), Q96KQ7. Potency, µM (titrated, usually from 102 µM), without a hit: top-dose activity, negative = inhibition, hits mostly inhibitors. hit rate 8.8% among 350,000; further: potency means the concentration at half of the fitted maximal effect; on the % scale 0 is the no-effect control and ±100 the full control effect; nearly all actives have a fitted effect of over 75% in size
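G9a (20 nM) preincubated 15 min RT with compounds, then 500 nM biotinylated H3K9 peptide and 20 uM SAM added; 2 h RT reaction. Monomethyl-H3K9 product detected by AlphaScreen with anti-H3K9me1 antibody, streptavidin donor and anti-rabbit IgG acceptor beads.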
L3MBTL1 inh: qHTS Assay for the Inhibitors of L3MBTL1; AID 485360, 2010; hit rate 0.66% among 230,000; Lethal(3)malignant brain tumor-like protein 1 (Homo sapiens), Q9Y468; AlphaScreen L3MBTL1–H3K9me1 peptide binding; Potency, µM (top dose mostly 57.1 µM), inactives show at the top dose activity, negative = inhibition, actives largely listed as inhibitors; further: potency means the concentration at half of the fitted maximal effect; on the % scale 0 is the no-effect control and ±100 the full control effect; nearly all actives have a fitted effect of over 60% in size
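First, the protein-peptide complex forms for 30 min at room temperature (L3MBTL1 50 nM, biotinylated H3K9me1 peptide 75 nM). Next, compounds are pin-transferred and incubated 30 min. Finally, AlphaScreen beads are added and read after 30 min.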
HP1b binding inh: HTS for Inhibitors of HP1-beta Chromodomain Interactions with Methylated Histone Tails; Chromobox protein homolog 1 (Homo sapiens), P83916; AlphaScreen HP1-beta / biotin-H3K9me3 peptide binding; Potency, µM (titrated, usually from 114 µM), for the others: at the highest dose activity change, negative = inhibition, usual class: inhibitors; hit rate 0.56% among 390,000; further: potency means the concentration at half of the fitted maximal effect; nearly all actives have a fitted effect of over 70% in size
Target sequence (P83916 whole entry, looked up): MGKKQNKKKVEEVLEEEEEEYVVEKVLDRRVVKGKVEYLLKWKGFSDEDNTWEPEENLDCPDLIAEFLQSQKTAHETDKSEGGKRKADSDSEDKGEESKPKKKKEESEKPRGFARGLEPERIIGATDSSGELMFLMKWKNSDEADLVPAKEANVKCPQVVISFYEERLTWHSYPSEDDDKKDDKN
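HP1-beta protein (50 nM final) preincubated 30 min at room temperature with biotinylated H3(1-18)K9me3 peptide (50 nM) in PBS pH 7.4, 0.01% Tween-20, then compound added for 30 min. AlphaScreen streptavidin donor/nickel chelate acceptor beads (10 ug/mL final), 30 min dark, luminescence read.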
* marks the source's active call; other numbers are inactive results; ? = inconclusive; . = not tested or not shown; [ ] = remark or other dose. Only some compounds are listed: those with a hit (about 11% of all), similar ones and a draw of the others. Unless noted, the call rests on the fitted dose curve; in most records, active means well fitted inhibition curve with a large enough effect; inconclusive means small, poorly fitted or top-dose-only effect; inactive means no such curve, though single readings can be large or run the other way.

SMILES | PI5P4Ka inh | BAZ2B inh | JMJD2A Tudor inh | G9a inh | L3MBTL1 inh | HP1b binding inh
CC(Oc1ccc(Cl)cc1)C(=O)NCCCn1ccnc1 (centres undefined) | . | 4% | -17% | -13% | . | 6%
Cc1ccc(OCCCCCN2CCOCC2)c(Cl)c1 | -1 | . | 22µM* | . | . | 50µM*
O=[N+]([O-])c1cccc(S(=O)(=O)NCCNS(=O)(=O)c2cccc([N+](=O)[O-])c2)c1 | . | . | . | -1%[12.7 µM] | . | .
Cc1cc(N2CCC(C)CC2)nc2ccc(NC(=O)Cc3c(F)cccc3Cl)cc12 | . | -8% | 3% | -14%[59 µM] | . | 12%
CC(C)N1CCC2(CC1)C(C#N)=C(N)NC(S)=C2C#N | . | -10% | . | 1.6µM* | -14% | .
Cc1onc(-c2ccccc2)c1C(=O)NC(=S)Nc1sc2c(c1C#N)CCC(C)C2 (centres undefined) | -15 | ? | -31% | 3.5µM* | 7% | -1%
CCOc1cc(N2CCOCC2)c(OCC)cc1NS(=O)(=O)c1cc(NC(C)=O)ccc1OC | -9 | 71µM* | -33% | 45µM* | . | 12%
CCN(CC)c1ccc(NC(=O)Nc2ccccc2)cc1 | 0 | ? | ? | 8.9µM* | . | ?
COc1cccc(N2CCN(C(=O)c3ccc(Cn4c(=O)[nH]c5cc(OC)c(OC)cc5c4=O)cc3)CC2)c1 | . | -24% | ? | -44%[59 µM] | . | -1%
Cc1[nH]c2ccccc2c1C(c1ccncc1)N1CCN(c2ccccn2)CC1 (centres undefined) | -9 | ? | -35% | 22µM* | 0% | ?
COc1ccc(S(=O)(=O)NCCc2sc(-c3cccc(C)c3)nc2C)cc1 | . | -1% | -25% | 4%[59 µM] | . | 19%[57 µM]
CCN(CC)C(=O)c1ccccc1NC(=O)c1cccc(S(=O)(=O)N(CC)CC)c1 | 2 | 4% | -5% | 6% | 4% | 30%
CCCCCCCc1nc2nc(C)c(Br)c(=O)n2[nH]1 | -8 | -24% | 28µM* | -48% | -3% | 1%
Cc1ccc(Cl)c2c1N[C@@H](c1ccc(C(=O)O)cc1)[C@H]1CC=C[C@@H]21 | . | ? | ? | ? | . | 5%
CCN(C(=O)CSc1nc2ccccc2n1CC(=O)N1CCCC(C)C1)c1ccccc1 (centres undefined) | . | -5% | -24% | 19%[59 µM] | . | 44%
Cc1ccc(NC(=O)Cn2cc(S(=O)(=O)c3ccc(C)cc3)c(=O)c3cc4c(cc32)OCO4)cc1 | . | -6% | -19% | -8%[59 µM] | . | 27%
C=CC[n+]1c(C)csc1Nc1ccc(C)cc1 | 0 | 32µM* | ? | 50µM* | -28% | ?
Cc1ccccc1CN1C(=O)c2ccccc2Sc2ccc(C(=O)NC(C)c3ccccc3)cc21 (centres undefined) | . | -9% | -19% | 3%[59 µM] | . | -11%
O=C(O)CCCN1C(=O)C2C3CC(C2C1=O)C1C(c2ccccc2)c2sc(=O)[nH]c2SC31 (centres undefined) | -1 | . | -5% | ? | . | 26%
Nc1ccc2nc(CCCCc3nc4ccccc4[nH]3)[nH]c2c1 | -2 | ? | ? | 35µM* | -6% | 2%
S=c1[nH]nc(-c2ccccc2)n1Cc1ccccc1 | 0 | -3% | 11µM* | 4%[2.33 µM] | 2% | -3%
Cc1ccc(Cn2ncc3c(NN)ncnc32)cc1 | -1 | 50µM* | ? | ? | . | 27%
O=C(O)c1ccc2c(c1)-c1nc3ccccc3n1C2=O | -7 | ? | 18µM* | 40µM* | . | 4%
CN(C)c1ccc(NC(=O)c2ccc(N3CCOCC3)nc2)cc1 | -11 | ? | ? | 7.9µM* | . | -14%
Cc1onc(-c2c(F)cccc2Cl)c1C(=O)Nc1sc2c(c1C(N)=O)CCC2 | . | 2% | -9% | 50µM* | . | 3%
SMILES | PI5P4Ka inh | BAZ2B inh | JMJD2A Tudor inh | G9a inh | L3MBTL1 inh | HP1b binding inh
CN(CC(=O)Nc1ccc(N2CCOCC2)cc1)C(=O)CCc1cc(C(C)(C)C)c(O)c(C(C)(C)C)c1 | -1 | 50µM* | ? | 0%[0.501 µM] | -12% | -17%
O=[N+]([O-])c1ccc(N/N=C/c2ccc[nH]2)cc1 | -14 | 45µM* | 56µM* | 11µM* | ? | ?
Cc1ccc(Nc2c(-c3ccccn3)nc3cc(C)ccn23)cc1 | 11 | 16µM* | 40µM* | ? | . | ?
Cc1c2cnn(CC(=O)NCCc3ccccc3)c(=O)c2c(C)n1Cc1ccccc1Cl | . | 2% | -18% | -1%[59 µM] | . | 12%
Cc1c(C(=O)N2CCN(Cc3ccccc3)CC2)oc2c1C(=O)CC(C)(C)C2 | 3 | 79µM* | -17% | 35µM* | . | 18%
Cc1ccc(NC(=O)c2ccc3c(c2)NC(=O)c2ccccc2S3)c(Cl)c1 | . | -3% | -9% | -1%[59 µM] | . | 25%
Nc1ccccc1C(=O)NN=Cc1cccc([N+](=O)[O-])c1 | -21 | . | . | . | . | .
CCCCCCCCN=C1NC(=O)CS1 | . | 6% | -10% | 22µM* | -5% | -6%
CCCCN(CC(=O)NC1CCCC1)C(=O)C(=O)Nc1ccc2c(c1)OCCO2 | 2 | 0% | 79µM* | 7% | . | 5%
CN(C)CC(C)(C)CNC(=O)C1CCN(Cc2ccccc2O)CC1 | -5 | 56µM* | 6.3µM* | 10µM* | -8% | ?
CCN(c1ccccc1)S(=O)(=O)c1ccc(NC(=O)c2cc(=O)c3cc(C)ccc3o2)cc1 | . | -2% | -12% | 6%[59 µM] | . | 48%
Cc1cnc2c(c1SCC(=O)NCc1ccc(F)cc1)c(=O)n(C)c(=O)n2C | . | 0% | -9% | 9%[59 µM] | . | 8%
c1ccc2c(c1)nc(Nc1ccc(N3CCCCC3)cc1)c1nncn12 | 1 | 28µM* | 45µM* | 16µM* | ? | ?
Cc1cccc(NC(=O)Cn2cc(S(=O)(=O)N3CCCC3)c(S(=O)(=O)N3CCCC3)c2)c1C | . | 12%[57.1 µM] | -12% | -10%[59 µM] | . | 24%
Cn1cccc1/C=N/NC(=O)CNc1ccc2ccccc2c1 | 9 | 25µM* | 56µM* | 4µM* | -29% | ?
C[C@]12CC[C@@H]3c4ccc(O)cc4CC[C@H]3[C@@H]1C[C@H](O)C2O (some centres undefined) | . | . | . | 2%[59 µM] | . | .
Cc1ccc2c(c1)c(C)c(C)n2CC(O)CN1CCOCC1 (centres undefined) | 1 | 1% | 79µM* | -22%[59 µM] | 8% | 10%
CC1=C(/C=C/C(C)=C/C=C/C(C)=C\CO)C(C)(C)CCC1 | . | . | . | 25µM* | . | .
CCc1ccc(S(=O)(=O)Nc2cccc(-c3ccc(N4CCOCC4)nn3)c2)cc1 | . | -12% | -14% | 5%[59 µM] | . | 19%[57 µM]
